According to PubChem BioAssay AID652039 (The Scripps Research Institute Molecular Screening Center, 2013):
In all, about 370,000 compounds went through this assay and about 3,300 (0.89%) were called active. This is one part of a sample in which actives are shown more often than they occur. Values without a mark were called inactive.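 The calls were made as follows: active = activation above the mean of all tested compounds plus 3 SD, computed per campaign excluding outliers beyond control limits (cut at about 13% in these data); inactive = the rest.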

biological target: Kallikrein-7 (Homo sapiens) (UniProt P49862); assay: proKLK7 zymogen activators, primary screen, biochemical, fluorescence intensity (AID 652039); settings: purified proKLK7, EDANS-DABCYL substrate fluorescence; at 7 µM; active compounds read high; 100% is mature enzyme control, 0% vehicle
Sequence (P49862 whole entry, looked up): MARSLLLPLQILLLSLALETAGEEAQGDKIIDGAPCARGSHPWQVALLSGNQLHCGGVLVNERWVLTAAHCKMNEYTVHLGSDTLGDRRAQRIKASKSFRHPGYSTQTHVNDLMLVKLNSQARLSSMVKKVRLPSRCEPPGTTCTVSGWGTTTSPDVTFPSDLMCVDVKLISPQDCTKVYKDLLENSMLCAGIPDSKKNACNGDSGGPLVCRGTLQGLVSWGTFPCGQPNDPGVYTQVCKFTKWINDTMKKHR

Question: With `Cc1cc2c(nc1C)CCCN2C` as the compound, how does the activation read?
Answer: 38.3% (active)

Question: `O=C(NC1CCC1)c1ccc(C#CC2CC2)cn1` was tested. Which activation did it give?
Answer: 0.73%

Question: Which activation does the source give for `N#CCC[C@H]1CC[C@]2(CCCN(Cc3ccc(Cl)cc3)C2)O1` here?
Answer: 0.36%

Question: `COc1ccc2nc(Nc3nc4cc5c(cc4s3)OCCO5)sc2c1` was tested. Which activation did it give?
Answer: 17.3% (active)

Question: Which activation does the source give for `Cc1ccc(Cn2c(C)c3cnn(CC(=O)NCCN4CCOCC4)c(=O)c3c2C)cc1` here?
Answer: 0%

Question: With `COc1cc(C)ccc1OCC(=O)OCC(=O)c1ccc[nH]1` as the compound, how does the activation read?
Answer: -0.43%

Question: With `Cc1cc([N+](=O)[O-])nn1Cc1ccc(F)cc1` as the compound, how does the activation read?
Answer: 0.68%

Question: Which activation does the source give for `CCOC(=O)CN1C(=O)C(O)(CC(=O)c2ccccn2)c2ccccc21` (centres undefined) here?
Answer: 0.64%

Question: `COC(=O)[C@]12C[C@H](CC(=O)N3CCOCC3)C(=O)N(Cc3ccc(Cl)cc3Cl)C1=C[C@H](COCc1ccccc1)O[C@@H]2C` was tested. Which activation did it give?
Answer: 0.05%

Question: `Cc1cc(=O)[nH]c(SCC(=O)Nc2ccc(Cl)cc2C)n1` was tested. Which activation did it give?
Answer: -0.02%

Question: `Cc1ccc(S(=O)(=O)N2CCC(C(=O)OCC(=O)N3CC(=O)Nc4ccccc43)CC2)cc1` was tested. Which activation did it give?
Answer: 0.15%

Question: With `O=C(Nc1ccc(Br)cc1)OCCN1C(=O)CCC12CCC(c1ccccc1)CC2` (centres undefined) as the compound, how does the activation read?
Answer: 0.49%

Question: How did the activation turn out when `Cn1c(=O)c2cc(NC(=O)NCCc3cccs3)ccc2n1Cc1cccc(C(F)(F)F)c1` was run?
Answer: -1.5%

Question: With `COc1ccc(C2CC=C(C(=O)O)C(c3ccccc3F)N2S(=O)(=O)c2ccc(C)cc2)cc1OC` (centres undefined) as the compound, how does the activation read?
Answer: 0.12%

Question: How did the activation turn out when `Cc1cc(=O)oc2c3c(cc(OCC(=O)NCCC(=O)N[C@@H](C)C(=O)O)c12)OC(C)(C)CC3` was run?
Answer: 47.4% (active)

Question: Which activation does the source give for `CCOC(=O)c1oc2c(CN3CCN(C)CC3)c(O)ccc2c(=O)c1-c1ccc(Br)cc1` here?
Answer: 0.69%

Question: `Cc1ccc(NC(=O)c2cc(C)nn2-c2ccccc2)c(C)c1` was tested. Which activation did it give?
Answer: 0.15%

Question: `O=C(CSc1ncccn1)NC(=O)NCc1ccccc1` was tested. Which activation did it give?
Answer: -0.82%

Question: `CCN(CC(=O)Nc1c(F)cccc1F)C(=O)c1ccc(-c2ccc(C(C)=O)cc2)o1` was tested. Which activation did it give?
Answer: 13.8% (active)

Question: With `COC(=O)C1CN(CCc2ccccc2)CCS(=O)(=O)N1Cc1ccc(F)cc1` (centres undefined) as the compound, how does the activation read?
Answer: -0.24%

Question: How did the activation turn out when `O=S1(=O)c2c(NCc3ccco3)cccc2Oc2ccccc2CN1Cc1cn(Cc2cccc(C(F)(F)F)c2)nn1` was run?
Answer: -9.73%

Question: Which activation does the source give for `C[C@H](C(=O)N(C)c1ccccc1)[C@@H](O)c1ccc(Cl)cc1` here?
Answer: 0.11%

Question: `O=C(NCc1cccnc1)c1ccc2nc([C@@H]3O[C@H](CO)[C@H](O)[C@H](O)[C@H]3O)[nH]c2c1` was tested. Which activation did it give?
Answer: -0.29%

Question: `Clc1ccc(-n2c(COc3ccccc3)nnc2SCc2nc3ccccc3[nH]2)cc1` was tested. Which activation did it give?
Answer: 0.33%

Question: For `Cc1ccccc1Cn1nc(C)c(NC(=O)C(F)(F)F)c1C`, which activation is on record?
Answer: -0.19%

Question: For `COc1ccc2c(c1)CN1CN(CCc3ccccc3)S(=O)(=O)CC21` (centres undefined), which activation is on record?
Answer: -0.32%

Question: With `C=CCOc1cccc(C2NC(=O)c3ccccc3O2)c1` (centres undefined) as the compound, how does the activation read?
Answer: -1.97%

Question: How did the activation turn out when `CC(=O)N1CCCN(C2=Nc3ccccc3Sc3ccccc32)CC1` was run?
Answer: 0.25%

Question: Which activation does the source give for `CN(C(=O)c1ccccc1)c1nccnc1C#N` here?
Answer: -0.08%

Question: `Cc1ccc(-n2c(COc3ccccc3)nnc2SCC(=O)Nc2ccc3c(c2)OCCO3)cc1` was tested. Which activation did it give?
Answer: 0.98%

Question: Which activation does the source give for `COc1ccc(CNC(=O)C(C)n2nc(C)c3c(C)n(-c4ccccc4)nc3c2=O)c(OC)c1` (centres undefined) here?
Answer: 0.01%

Question: Which activation does the source give for `COC(=O)[C@]12C[C@H](CC(=O)NCc3ccccc3)C(=O)N(CCC3=CCCCC3)C1=C[C@H](C(C)C)O[C@@H]2C1CC1` here?
Answer: 0.56%

Question: Which activation does the source give for `COc1ccccc1C(=O)CSc1nnc(-c2ccccn2)n1-c1ccccc1` here?
Answer: 0.13%

Question: For `O=S1(=O)c2c(cccc2N2CC[C@H](O)C2)O[C@@H]2CCN1C2`, which activation is on record?
Answer: -0.53%

Question: For `COC(=O)c1cc(S(=O)(=O)N2CCN(C(=O)C3CCCO3)CC2)cn1C` (centres undefined), which activation is on record?
Answer: -0.37%

Question: How did the activation turn out when `Cc1c[nH]c2cccc(-c3ccc(Cl)cc3)c12` was run?
Answer: 0.5%

Question: How did the activation turn out when `O=C(NCCO)c1cccc(-c2cccc3nccn23)c1` was run?
Answer: 1.32%

Question: How did the activation turn out when `O=C(NCc1cccs1)C1CCCN(S(=O)(=O)c2ccc([N+](=O)[O-])cc2)C1` (centres undefined) was run?
Answer: -0.47%

Question: How did the activation turn out when `COc1cc2c(cc1OC)CC1(CCCCC1)N=C2` was run?
Answer: 165% (active)

Question: Which activation does the source give for `CCCC[C@H](C(=O)N(CC)c1ccccc1)[C@@H](O)c1ccc2ccccc2c1` here?
Answer: 0.3%

Question: `CC[C@@H](C)[C@H](NC(=O)CCc1c(C)c2cc3c4c(oc3c(C)c2oc1=O)CCCC4)C(=O)O` was tested. Which activation did it give?
Answer: -2.12%

Question: For `COc1ccc(C(=O)OCCN(C)C2CN(Cc3cn(Cc4cccc(C)c4)nn3)S(=O)(=O)C2)cc1OC` (centres undefined), which activation is on record?
Answer: 0%

Question: How did the activation turn out when `Cc1nc(SCC(=O)NC2CCCCC2C)c(C#N)c(C)c1C` (centres undefined) was run?
Answer: -0.08%

Question: How did the activation turn out when `COc1cc(C(=O)N2C(=O)c3cccc(N)c3C2=O)cc(OC)c1OC` was run?
Answer: 50.3% (active)

Question: With `CCCCCCCCNS(=O)(=O)/C=C/c1cc(C)ccc1CNC(=O)OC(C)(C)C` as the compound, how does the activation read?
Answer: 0.37%

Question: Which activation does the source give for `CCc1nn(CC(=O)N2CCN(CC)CC2)c(=O)c2cccn12` here?
Answer: -0.55%

Question: How did the activation turn out when `Cc1sc2nc(SCC(=O)c3ccc(O)c(O)c3)n(Cc3ccco3)c(=O)c2c1C` was run?
Answer: -0.81%

Question: How did the activation turn out when `Cc1ccc2nc(-c3ccc(CN4CCC(n5cc(-c6ccccc6)[nH]c5=O)CC4)cc3)c(-c3ccccc3)nc2c1` was run?
Answer: -16.7%

Question: Which activation does the source give for `CCCc1cc(=O)oc2c(C)c(OCC(=O)N3CCC(C(=O)O)CC3)ccc12` here?
Answer: 0.06%

Question: For `CC(=O)Nc1ccc(S(=O)(=O)Nc2ccc(-c3ccc4nnc(C)n4n3)cc2)cc1`, which activation is on record?
Answer: 0.05%

Question: How did the activation turn out when `Cn1cccc1/C=N/NC(=O)CNc1cccc2ccccc12` was run?
Answer: 22.8% (active)

Question: Which activation does the source give for `CC(C)(C)OC(=O)c1c(N)n(CCCN2CCCC2=O)c2nc3ccccc3nc12` here?
Answer: 62.5% (active)

Question: With `CN(C)S(=O)(=O)c1cccc(C(=O)N/N=C\c2ccco2)c1` as the compound, how does the activation read?
Answer: -0.04%

Question: How did the activation turn out when `CCCCCCN1CCS(=O)(=O)N(Cc2ccc(C(F)(F)F)cc2)C(C(=O)OC)C1` (centres undefined) was run?
Answer: 0.5%

Question: `Cc1ccc(-c2c(N)nc3ncccn23)cc1` was tested. Which activation did it give?
Answer: 1.47%

Question: For `CCOc1ccc2[nH]c(=O)c(CN(Cc3nnnn3CCc3ccccc3)CC3CCCO3)cc2c1` (centres undefined), which activation is on record?
Answer: -0.26%

Question: How did the activation turn out when `Cc1ccc(-n2c(SCC(=O)Nc3ccc(S(=O)(=O)Nc4nccs4)cc3)nnc2-c2ccncc2)cc1` was run?
Answer: 0.08%

Question: With `O=C(Nc1nncs1)c1cccc(S(=O)(=O)N2CCCCC2)c1` as the compound, how does the activation read?
Answer: 0.4%

Question: With `COC(=O)[C@H](C(C)C)N1CCc2nnn(Cc3ccc(C)cc3)c2-c2ccccc2S1(=O)=O` as the compound, how does the activation read?
Answer: -0.1%

Question: For `Cc1nc(N=C(N)N)nc2c(C)cccc12`, which activation is on record?
Answer: -0.57%

Question: For `COc1ccc2nc(-c3ccccn3)ccc2c1`, which activation is on record?
Answer: 20.9% (active)

Question: `O=C(Nc1nncs1)c1ccccc1NS(=O)(=O)c1cccs1` was tested. Which activation did it give?
Answer: 16.3% (active)

Question: How did the activation turn out when `CC1CC(C)CN(S(=O)(=O)c2cccc(C(=O)N3C(=O)c4cccc(N)c4C3=O)c2)C1` (centres undefined) was run?
Answer: 20.5% (active)

Question: How did the activation turn out when `Cc1ccc(CN2CCCCC(NC(=O)C3CCCCC3)C2=O)cc1` (centres undefined) was run?
Answer: -0.03%

Question: With `CCN(CC)CCCC(C)n1c2nc(=O)[nH]c(=O)c-2nc2cc(Cl)ccc21` (centres undefined) as the compound, how does the activation read?
Answer: 75.5% (active)

Question: `CCCOc1ccc(Oc2c(Cl)cnn(Cc3cccc4ccccc34)c2=O)cc1` was tested. Which activation did it give?
Answer: 0.98%

Question: For `CCOC(=O)c1c(NC(=S)SC)sc(C(=O)N2CCc3ccccc3C2)c1C`, which activation is on record?
Answer: 0.73%

Question: For `C/C=C(/C)C(=O)OC1Cc2c(ccc3ccc(=O)oc23)OC1(C)C` (centres undefined), which activation is on record?
Answer: 0.3%

Question: `CCCOc1ccc2c3c(c(=O)oc2c1OCCC)CCC3` was tested. Which activation did it give?
Answer: -1.41%

Question: With `c1ccc(-c2cn3cccnc3n2)cc1` as the compound, how does the activation read?
Answer: 32.3% (active)

Question: With `COc1ccc(-n2c(SCC(=O)NC3CCCC3)nnc2-c2ccncc2)cc1` as the compound, how does the activation read?
Answer: 0.32%

Question: `Cc1nc2ccc(N)nc2nc1C` was tested. Which activation did it give?
Answer: 55.8% (active)

Question: `Nc1ccccc1-c1nc2ccncc2[nH]1` was tested. Which activation did it give?
Answer: 86.7% (active)

Question: For `C[C@H]1CCC/C=C/C(=O)c2c(O)cc(O)cc2CC(=O)O1`, which activation is on record?
Answer: 0.41%

Question: For `CCOc1ccc(-n2c(SCC(=O)Nc3cc(C)c(NC(=O)c4ccccc4)cc3OC)nnc2-c2cccc(Cl)c2)cc1`, which activation is on record?
Answer: 4.85%

Question: With `CCCN(CCC)C(=S)Nc1cc(C(=O)OC)ccc1C(=O)OC` as the compound, how does the activation read?
Answer: 0.15%

Question: How did the activation turn out when `Cc1ccc(-n2c(SCC(=O)Nc3ccc(S(=O)(=O)Nc4nccs4)cc3)nnc2-c2ccccn2)cc1` was run?
Answer: 0.68%

Question: Which activation does the source give for `Cc1ccc(-c2nc(C3CCCN(S(=O)(=O)c4ccc(Br)s4)C3)no2)cc1` (centres undefined) here?
Answer: 0.38%

Question: Which activation does the source give for `COc1cc(/C=C/C(=O)OCC(=O)N2CCOCC2)ccc1OCC#N` here?
Answer: 3.33%

Question: With `COc1ccc(-n2c(SCC(=O)Nc3ccc4c(c3)OCCO4)nnc2-c2ccc(Cl)cc2)cc1` as the compound, how does the activation read?
Answer: -0.65%

Question: `CCCCNC(=O)C[C@@H]1C(=O)N(CCc2ccc(Cl)cc2)C2=CCCC[C@]21C(=O)OCC` was tested. Which activation did it give?
Answer: 0.21%

Question: How did the activation turn out when `COc1ccc2c(c1)CCc1c(C(=O)N3CCCC3)noc1-2` was run?
Answer: 0.01%

Question: How did the activation turn out when `COc1cccc(-c2ccc3c(c2)S(=O)(=O)c2cccc(C(=O)O)c2C3=O)c1OC` was run?
Answer: -0.11%

Question: With `COC(=O)C[C@H]1CC[C@H]2[C@H](COc3ccc(NC(=O)C4CC4)cc3C(=O)N2C)O1` as the compound, how does the activation read?
Answer: -0.05%

Question: How did the activation turn out when `COc1ccccc1C(=O)Nn1c(-c2cccs2)nc2ccccc2c1=O` was run?
Answer: -0.4%

Question: How did the activation turn out when `N#Cc1cnn2cc(CCN3CCOCC3)c(-c3ccc(F)cc3)nc12` was run?
Answer: 11.7%

Question: How did the activation turn out when `CCOC(=O)N1CCN(C(=O)C[C@@H]2C(=O)N(CCc3ccc(Cl)cc3)C3=CCCC[C@]32C(=O)OCC)CC1` was run?
Answer: 0.7%

Question: For `CN[C@H]1C[C@H]2c3cc(N4CCOCC4)ccc3CCN2C[C@H]1[C@H](C)O`, which activation is on record?
Answer: -0.23%

Question: With `COc1cccc(CNC(=O)C2CCCN(c3nc4ccccc4o3)C2)c1OC` (centres undefined) as the compound, how does the activation read?
Answer: 0.61%
